# Assay outcomes: PubChem BioAssay, Broad Institute
# aSyn UTR act – Activators working through SNCA 5'UTR binding (MLPCN); alpha-synuclein 5'UTR reporter, activators screen; activity score, % (tested at 7.5 µM), hits read low; 7.1% of 300,000 active; AID 1814; in the data active = activity score below about -60%
# * hit, by the source's call. Only a sample is shown.
SMILES,aSyn UTR act
c1ccc(SCc2nc3ccccc3[nH]2)cc1,-133.0*
O=C(Nc1ccc(N2CCCC2)cc1)c1ccc(Cl)cc1Cl,-88.4*
CCOC(=O)c1nn(-c2ccc3c(c2)OCO3)cc1O,-144.4*
N#C/C(=N\Nc1cccc(C(F)(F)F)c1)C(=O)c1ccsc1,-108.7*
Cc1ccc2nc(-c3cccc(S(=O)(=O)N(C)C)c3)cn2c1,-171.4*
CC(=O)Nc1ccccc1C(=O)C(=O)Nc1ccc(C)c(C)c1,-181.7*
CCN(CC)c1ccc(C(=O)OCC(=O)Nc2sccc2C#N)cc1,-176.5*
Cc1ccc(O)c(CNc2cnc3ccccc3c2)c1,-99.7*
COc1ccc(/C=C/C(=O)NC2=NCCS2)cc1OC,-147.7*
N#Cc1ccsc1NC(=O)COC(=O)c1ccc(NC(N)=O)cc1,-78.0*
C/C(=N/NC(=O)c1ccc2c(c1)OCO2)c1ccc(NC(=O)C(F)(F)F)cc1,-127.2*
O=C(NC1=NCCS1)Nc1ccccc1,-121.1*
CCOC(=O)N/N=C/c1cccc(Cl)c1Cl,-97.5*
Fc1cccc(F)c1-c1nc(-c2ccncc2)no1,-141.9*
O=C(CN1C(=O)CCC1=O)Nc1nc(-c2ccc(Cl)s2)cs1,-63.9*
Cc1scc(C(=O)N/N=C/c2ccc([N+](=O)[O-])o2)c1C,84.8
Cc1nc2ccc(NC(=O)NCCCO)cc2s1,-63.7*
CCSc1nn2c(=O)c3ccccc3nc2s1,-120.4*
O=C(NCc1ccccc1)c1ccc(-c2ccccc2F)o1,-155.1*
CCCCOc1ccccc1C1CC(=O)NC2=C1C(=O)CCC2 (stereo unspecified),93.8
Cc1occc1-c1nnc(-c2cc([N+](=O)[O-])cc([N+](=O)[O-])c2)o1,-133.0*
Cc1cc(NC(=O)NC(=O)c2ccccc2F)no1,-108.5*
C/C(=N\NC(=O)c1ccc(O)cc1)c1cc2ccccc2o1,-98.0*
O=C(Cc1ccccc1)Nc1cc2c(cc1Cl)OCCCO2,-146.9*
COc1cccc(/C=C/C(=O)Nc2cccc(C(C)=O)c2)c1OC,-126.0*
SMILES,aSyn UTR act
CCCn1cnc2cc(NC(=O)c3cccs3)ccc21,-112.6*
S=C(Nc1ccc2[nH]ccc2c1)NC1CCCCC1,-104.9*
CC(C)(C)c1cc(Cl)c(O)c(NC(=S)NC(=O)c2cccnc2)c1,79.6
Cc1cccc(NC(=O)c2ccc(OCC3CCCO3)cc2)c1C (stereo unspecified),-69.7*
Cc1cc(=O)oc2cc(OCC(=O)Nc3ccc(N4CCC(C)CC4)cc3)ccc12,-70.1*
CC(=O)CCC(=O)NCCc1ccccc1F,-63.5*
CC1(C(=O)Nc2nc3ccccc3s2)CC1(Br)Br (stereo unspecified),-117.9*
S=C(Nc1ccc(Cl)cc1)c1nc2ccccc2[nH]1,-78.7*
Nc1ncnc(N)c1N=Nc1ccccc1,111.8
COc1ccc(C2=NOC(CNC(=S)N3CCOCC3)C2)cc1 (stereo unspecified),-132.0*
Cc1ccc(COc2ccc(C)nc2[N+](=O)[O-])cc1,-118.1*
Cc1cc(C(=O)COC(=O)c2ccc(Br)o2)c(C)n1C,-111.8*
Brc1ccc(-c2nc(-c3cccnc3)no2)o1,-164.3*
CCCOC(c1ccccc1)(c1ccc(C(F)(F)F)cc1)C(Oc1nc(C)cc(C)n1)C(=O)O (stereo unspecified),61.3
CC(C)=CCc1c(O)cc2oc3c(CC=C(C)C)c(O)c(O)c(CC=C(C)C)c3c(=O)c2c1O,62.2
CC(=O)N(Cc1ccc(F)cc1)C1=C(NCCc2ccccc2)C(=O)c2ccccc2C1=O,69.6
CC(C)C(=O)NCCc1nc(-c2ccc(Cl)cc2)no1,-98.7*
Cc1ccc(C)c(NC(=S)NNC(=O)c2csc(C)c2C)c1,-91.5*
O=c1n(Cc2ccccc2Cl)nc2n1-c1ccccc1SC2,-87.2*
Cn1c(=O)c(-c2cc(Br)ccc2N)nc2ccccc21,-64.1*
CC(=O)c1sc(N/N=C/c2cccc([N+](=O)[O-])c2)nc1C,-169.6*
COc1cc(CNc2ccc(CNc3ncn[nH]3)cc2)ccc1OCc1ccccc1,-116.7*
CC1=[N+](CC(=O)c2ccccc2)CCn2cccc21,-110.1*
C=CCOc1ccc(/C=N/Nc2ccccn2)cc1OC,-246.2*
CN1CCc2c(sc3c2C(=O)NC(c2cn(Cc4ccccc4)c4ccccc24)N3)C1 (stereo unspecified),63.7
SMILES,aSyn UTR act
C/C(=N\NC(=O)c1ccccn1)C12CC3CC(CC(C3)C1)C2,-130.9*
Cc1ccc2nc(N3C(=O)CNC3=S)sc2c1,-68.3*
CCCc1cc(=O)oc2cc(OCC(=O)Nc3ccccn3)ccc12,-91.7*
Cc1nnc(SCc2cccc3ccccc23)s1,-89.8*
Cc1ccc(OCC(=O)Nc2nnn(C)n2)c(C)c1,-87.3*
CC(C)C[C@H](NC(=O)c1nc[nH]c1C(=O)N[C@@H](CC(C)C)C(=O)OC(C)(C)C)C(=O)OCc1ccccc1,60.6
COc1ccc(C2=NN(CN3C(=O)C(=O)c4ccccc43)C(c3ccc(OC)cc3)C2)cc1 (stereo unspecified),-181.9*
